Measured values: PubChem BioAssay AID1159580 (chemical genetic matrix, 2015)
Values joined by “and” are separate entries in the source; they are usually repeats but may differ in a detail not shown here. Equal entries are not always repeated. About 2,000 (36%) of roughly 5,500 compounds were called active. Inconclusive results (about 18%) are left out. Rule as the data show it: active = normalized growth mostly below about 0.91 (no sharp cut-off); inconclusive = no clear call, values can overlap the other calls; inactive = mostly above about 0.92. The list shows a part of the results.

Test: chemical genetic growth profiling, strain panel (AID 1159580);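 also: tested at 20 µM; growth read once vehicle control cultures reached saturation at 30 °C; 1 = growth at the plate median or of vehicle wells; lower values mean less growth of the strain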
Details: S. cerevisiae deletion strains, growth OD

Measured: normalized growth

O=C(O)c1cc(=O)c2c(OCC(O)COc3cccc4oc(C(=O)O)cc(=O)c34)cccc2o1
inactive: locus YAL013W, strain DEP1, active compounds read low 1.01 | locus YAL021C, strain ccr4, active compounds read low 0.964 | locus YAL026C, strain drs2, active compounds read low 1.01 | locus YAL030W, strain snc1, active compounds read low 0.996 | locus YBL061C, strain skt5, active compounds read low 0.977 | locus YBR009C, strain hhf1, active compounds read low 0.994 | locus YBR021W, strain FUR4, active compounds read low 1.01 | locus YBR023C, strain chs3, active compounds read low 0.992 | locus YBR171W, strain sec66, active compounds read low 0.96 | locus YBR229C, strain ROT2, active compounds read low 1.01 | locus YBR231C, strain swc5, active compounds read low 0.963 | locus YBR279W, strain paf1, active compounds read low 0.995 | locus YCL011C, strain gbp2, active compounds read low 1 | locus YCL016C, strain dcc1, active compounds read low 1.02 | locus YCL029C, strain bik1, active compounds read low 1.02 | locus YCL061C, strain MRC1, active compounds read low 0.983 | locus YCL069W, strain vba3, active compounds read low 0.977 | locus YCR088W, strain abp1, active compounds read low 0.974 | locus YDL005C, strain med2, active compounds read low 0.974 | locus YDL035C, strain GPR1, active compounds read low 1.01 | locus YDL040C, strain nat1, active compounds read low 0.964 | locus YDL074C, strain BRE1, active compounds read low 1.01 | locus YDL101C, strain DUN1, active compounds read low 1.01 | locus YDL185W, strain tfp1, active compounds read low 1.03 | locus YDL192W, strain arf1, active compounds read low 1.02 | locus YDR001C, strain nth1, active compounds read low 0.971 | locus YDR069C, strain doa4, active compounds read low 0.971 | locus YDR101C, strain arx1, active compounds read low 1.03 | locus YDR137W, strain rgp1, active compounds read low 0.973 | locus YDR159W, strain sac3, active compounds read low 0.926 | locus YDR162C, strain NBP2, active compounds read low 1.01 | locus YDR195W, strain ref2 0.896 | locus YDR297W, strain sur2, active compounds read low 0.987 | locus YDR318W, strain mcm21, active compounds read low 1.02 | locus YDR334W, strain swr1, active compounds read low 0.969 | locus YDR335W, strain msn5, active compounds read low 0.967 | locus YDR388W, active compounds read low 1.02 | locus YDR392W, strain spt3, active compounds read low 1.03 | locus YDR502C, strain sam2, active compounds read low 1 | locus YEL003W, strain gim4, active compounds read low 0.955 | locus YEL037C, strain rad23, active compounds read low 0.955 | locus YEL061C, strain CIN8 (second series), active compounds read low 0.964 | locus YEL061C, strain CIN8, active compounds read low 1.01 | locus YER015W, strain faa2, active compounds read low 0.99 | locus YER016W, strain bim1, active compounds read low 0.996 | locus YER110C, active compounds read low 1.03 | locus YER111C, strain swi4, active compounds read low 0.972 | locus YER155C, strain BEM2 (second series), active compounds read low 0.935 | locus YER155C, strain BEM2, active compounds read low 1.01 | locus YER167W, strain BCK2, active compounds read low 1.01 | locus YFR010W, strain ubp6, active compounds read low 0.969 | locus YGL078C, strain dbp3, active compounds read low 1.01 | locus YGL086W, strain mad1, active compounds read low 1 | locus YGL167C, strain pmr1, active compounds read low 0.96 | locus YGL173C, strain kem1, active compounds read low 0.959 | locus YGL227W, strain vid30, active compounds read low 0.977 | locus YGL240W, strain doc1, active compounds read low 0.959 | locus YGL248W, strain PDE1, active compounds read low 1.01 | locus YGL253W, strain hxk2, active compounds read low 0.983 | locus YGR135W, strain pre9, active compounds read low 1.02 | locus YGR229C, strain SMI1, active compounds read low 1.02 | locus YGR252W, strain gcn5, active compounds read low 1.03 | locus YHR013C, strain ard1, active compounds read low 0.979 | locus YHR027C, strain rpn1, active compounds read low 0.989 | locus YHR030C, strain SLT2, active compounds read low 1.01 and 1 | locus YHR079C, strain IRE1 (second series), active compounds read low 1.03 | locus YHR079C, strain IRE1, active compounds read low 1 | locus YHR094C, strain hxt1, active compounds read low 1.02 | locus YHR129C, strain ARP1, active compounds read low 1.01 | locus YHR142W, strain chs7, active compounds read low 0.966 | locus YHR200W, strain rpn10, active compounds read low 1.02 | locus YIL066C, strain RNR3, active compounds read low 1.01 | locus YIL073C, strain SPO22, active compounds read low 1.06 | locus YIL125W, strain kgd1, active compounds read low 1.02 | locus YIR030C, strain dcg1, active compounds read low 1.03 | locus YJL092W, strain hpr5, active compounds read low 0.978 | locus YJL095W, strain BCK1 (second series), active compounds read low 0.974 | locus YJL095W, strain BCK1, active compounds read low 1.02 and 0.989 | locus YJL115W, strain asf1, active compounds read low 0.967 | locus YJL129C, strain trk1, active compounds read low 0.931 | locus YJL134W, strain LCB3, active compounds read low 1.01 | locus YJL154C, strain vps35, active compounds read low 0.962 | locus YJL164C, strain tpk1, active compounds read low 1 | locus YJL166W, strain qcr8, active compounds read low 0.953 | locus YJL168C, strain set2, active compounds read low 1.02 | locus YJL187C, strain SWE1 (second series), active compounds read low 1.02 | locus YJR043C, strain POL32, active compounds read low 0.998 | locus YJR066W, strain TOR1, active compounds read low 0.992 | locus YJR075W, strain HOC1, active compounds read low 1.01
